Compounds without any hit were thinned out: in the full panel of roughly 83,000, 20% have a hit.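 Testing used 96-well plates and a 48-hour single-concentration exposure. Example: -40 means 40% of the starting cells died.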 Unmarked numbers belong to inactive results. The source made the active and inactive calls.

This assay relates to UO-31 renal. Description: NCI-60 one-dose screen, 48 h (100 = growth as untreated, 0 = no growth, -100 = all killed). The following applies: 10 µM unless noted. On the procedure:
Growth inhibition of the UO-31 human tumor cell line is measured as a screen for anti-cancer activity. Cells are grown in 96 well plates and exposed to the test compound for 48 hours. Compounds are tested at a single concentration, which is 10^-5 M for most compounds. The reported endpoint is percent growth (GI% or GIPRCNT), where numbers from 0 - 100% represent growth inhibition, and numbers from -100% - 0 represent cell death. For example, a value of 40 represents 60% growth inhibition. A value of 0 means no net growth occurred over the course of the experiment. A value of -40 indicates 40% of cells at the beginning of the experiment died by the end of the experiment. A value of -100 means all cells are dead at the end of the experiment.
NCI-60 Human Tumor Cell Lines Screen was performed using the standard one-dose NCI protocol, which is described in more detail at https://dtp.cancer.gov/discovery_development/nci-60/default.htm.
Compounds with GIPRCNT values below 10 were considered active. Activity score was based on GIPRCNT using the following formula: […]
Score is 0 for GIPRCNT values of 100 or above, 50 for GIPRCNT values of 0, and 100 for GIPRCNT values of -100.
Take `COc1ccc(/C=C/c2nc(N3CCOCC3)c3cc(F)c(F)cc3n2)cc1OC`: the growth is 20.1%.

As to `O=S(=O)(NCCCNc1cc(-c2cn(-c3ccccc3)nc2-c2cccc(O)c2)ccn1)c1ccc(Br)cc1`, the growth is 3.1% (active).

For the compound `CCOC(=O)C1=C(CSC(=S)N(C2CCCCC2)C2CCCCC2)N(C)C(=O)NC1c1ccccc1` (stereo not given), the growth was 44.5%.

On to `CCC1CCc2nc3sc(C(=O)Nc4ccccc4C)c(N)c3cc2C1` (stereo not given), for which the growth is 37.6%.

Consider `Cc1cc(C)c(NC(=O)c2sc3nc4c(cc3c2N)CN(Cc2ccccc2)CC4)c(C)c1`, for which the growth was 26.5%.

`CCO/C=N/NC(=O)c1ccncc1`: the growth is 98.9%.

In the case of `CC(Cc1nnc(SCC(=O)Nc2ccc(I)cc2)n1N)c1ccccc1` (stereo not given), the growth was 74.1%.

Regarding `COc1ccc(NC(=O)/N=c2\oc3c(OC)cccc3cc2-c2cc3ccccc3[nH]2)cc1`, the growth was 90.4%.

On to `O=C(C[N+](=O)[O-])c1ccc(Cl)cc1`, for which the growth was 90.3%.

On to `O=C(O)C(=Cc1c2ccccc2cc2ccccc12)C(=O)O`, for which the growth is 82%.

Turning to `N#Cc1ccc(NC(=O)c2ccc3cccnc3c2O)cc1`, the growth is 18.4%.

On to `Oc1ccc(Cl)cc1-c1cc(-c2ccc(Cl)cc2)n[nH]1`, for which the growth is 29%.

For the compound `NC(N)=NC(N)=Nc1ccccc1-c1ccccc1`, the growth is 99.3%.

On to `COc1cc(CNC(=O)CCSc2nc3ccccc3c(=O)n2Cc2cc(OC)c(OC)c(OC)c2)cc(OC)c1OC`, for which the growth is 47.2%.

For `Cc1ccc2c(c1)C(=O)C(c1c(-c3[nH]c(=O)c4ccc(C)cc4c3O)c(O)c3ccccc3c1O)=NC2=O`, the growth is -11% (active).

`c1cncc(CNc2ccccc2-c2nnc(Nc3ccc4c(c3)OCCO4)o2)c1`: the growth was 47.1%.

As for `CN(C)c1ncc(-c2ccc(C(F)(F)F)cc2)c(NC2CCCCCC2)n1`, the growth is 31%.

`Nc1c(C(=O)c2ccc(F)cc2)sc2nc3c(cc12)CCCC3`: the growth was 75.3%.

Turning to `COc1cccc(/C=C/c2c(C(=O)O)cccc2[N+](=O)[O-])c1OC`, the growth is 87.1%.

`NS(=O)(=O)c1ccc(NCC(=O)Nc2ccc(-c3nc4ccccc4s3)cc2)cc1`: the growth was 74.4%.

Turning to `Cc1ccc(S(=O)(=O)N2CCC(C(=O)Nc3ccc(F)cc3F)CC2)cc1`, the growth was 37.6%.

For the compound `O=C(Nc1ccc(Cl)cc1)c1cc(-c2ccc(F)cc2)c2sc(=O)[nH]c2n1`, the growth is 4.68% (active).

For `Nc1cc2c(cc1N)-c1cc(N)c(N)cc1C2`, the growth was 53.9%.

For the compound `OC1CC2c3ccccc3C1c1ccccc12` (stereo not given), the growth is 95.7%.

Regarding `NC(CC(N)C(=O)O)C(=O)O` (stereo not given), the growth was 94.8%.

Regarding `CC1CCc2c(sc(NC(=O)CSc3nnc4ccccn34)c2C(N)=O)C1` (stereo not given), the growth is 110%.

Turning to `COc1cc(OC)c(C(=O)/C=C/c2ccc(C#N)cc2)c(OC)c1`, the growth is 32.4%.

In the case of `CN(C)c1ccc(C2CC(c3ccccc3)=NN2/C=C2\SC(=O)NC2=O)cc1` (stereo not given), the growth was 78.9%.

For `CC(=O)Nc1ccc(S(=O)(=O)NC(CCC(=O)Nc2ccc(Cl)cc2)C(=O)O)cc1` (stereo not given), the growth was 62.1%.

On to `CCOc1ccc(/C=C/C=N/NC(N)=S)cc1`, for which the growth was 38.3%.

Regarding `CC/C=C\C/C=C\C[C@H](O)C/C=C1/C(=O)C=C[C@H]1C/C=C\CCC(=O)OC`, the growth was 48.1% [8.25 µM].

For the compound `O=C(CCCn1c2c(sc3ccccc32)c(=O)n2nnc(-c3ccccc3)c12)NCCc1cnc[nH]1`, the growth is -90.3% (active).

Take `CN=S(=O)(NC(=O)c1ccc(Cl)cc1Cl)c1ccc(Br)s1` (stereo not given): the growth was 89.4%.

With `COc1cc(NCCCN=C(N)NC(N)=NC(C)C)c2ncccc2c1`, the growth was 69.1%.

Regarding `O=C1Nc2cc(Cl)ccc2Oc2cc(Oc3ccccc3)ccc21`, the growth is 53.4%.

For `O=C1Nc2cc(Cl)ccc2/C1=C/c1ccc(N2CCOCC2)s1`, the growth is 85.9%.

For `O=C(Nc1cccc(Cl)c1)c1cc([N+](=O)[O-])ccc1O`, the growth is 45.5%.

Turning to `C[N+](C)(C)c1ccc(CC2c3ccccc3-c3ccccc32)cc1`, the growth is 90.9%.

Turning to `Cc1ccc(OCCn2c(C)nn(-c3ccc(Cl)cc3)c2=O)cc1`, the growth was 83.9%.

On to `Cc1cc(N/C=c2\sc3ncnn3c2=O)no1`, for which the growth is 91.5%.
